DT40 TDP1 no CPT – qHTS for Inhibitors of human tyrosyl-DNA phosphodiesterase 1 (TDP1): qHTS in cells in absence of CPT. DT40 Tdp1-/- hTDP1 cells, no CPT, ATP luminescence, 48 h. Potency, µM (top dose mostly 46.2 µM), usual class: inhibitors. 15% of 420,000 active; further: nearly all actives have a fitted effect of over 55% in size
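Luminescent ATP content (CellTiter-Glo) served as the growth readout. Knockout chicken DT40 cells expressing human TDP1 were exposed to compounds without camptothecin for a minimum 48 hr at 37 °C.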
DRD3 agonist – agonists of human D3 dopamine receptor; 0.58% of 410,000 active; P35462; D3R DiscoveRx beta-arrestin cells, luminescence, 90 min; AID 652048; max activation, %; in the data active means max activation above about 30%
Target sequence (P35462 whole entry, looked up): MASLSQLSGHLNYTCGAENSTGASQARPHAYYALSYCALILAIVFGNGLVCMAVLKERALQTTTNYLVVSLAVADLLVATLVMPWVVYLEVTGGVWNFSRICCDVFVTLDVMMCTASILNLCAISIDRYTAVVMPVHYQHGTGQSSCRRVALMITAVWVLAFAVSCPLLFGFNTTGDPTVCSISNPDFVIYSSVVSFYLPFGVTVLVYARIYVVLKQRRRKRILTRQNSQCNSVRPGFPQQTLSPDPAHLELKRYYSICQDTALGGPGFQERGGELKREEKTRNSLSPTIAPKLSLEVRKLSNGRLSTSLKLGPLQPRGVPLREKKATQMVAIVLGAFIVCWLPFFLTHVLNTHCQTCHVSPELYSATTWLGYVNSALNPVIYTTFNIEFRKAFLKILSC
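Agonist-mode cell screen: cells plated at 1500/well and incubated overnight at 37 °C, then exposed to library compounds for 90 min at 37 °C. Detection reagent was added for 30–60 min at room temperature, and luminescence was read.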
ClpP mod – qHTS Assay for Activators of ClpP; ATP-dependent Clp protease proteolytic subunit (Bacillus subtilis (strain 168)), P80244; purified B. subtilis ClpP, FRET peptide cleavage, 20 min; 1.9% of 340,000 active; Potency, µM (doses to about 57.5 µM); active means well fitted falling curve with a large enough effect; inconclusive means small, poorly fitted or top-dose-only effect; inactive means no such curve, though single readings can be large or run the other way; further: the source files actives as falling curves though it sought activators and does not explain the sign; nearly all actives have a fitted effect of over 65% in size
Target sequence (P80244 whole entry, looked up): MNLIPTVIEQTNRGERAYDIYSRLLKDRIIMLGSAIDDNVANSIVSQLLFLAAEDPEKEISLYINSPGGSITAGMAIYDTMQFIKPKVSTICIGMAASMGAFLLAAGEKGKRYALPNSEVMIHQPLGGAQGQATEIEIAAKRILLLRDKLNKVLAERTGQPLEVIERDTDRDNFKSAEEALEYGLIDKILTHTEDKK
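FRET quenching reversal measured ClpP activation: 10 microg/mL B. subtilis ClpP at pH 8 with the FRET-FV decapeptide, read at 430 nm after 320 nm excitation. The 20-min minus 0-min signal was scaled between DMSO/no-enzyme wells and ADEP (5.8 microM final).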
D3 antag – blocks the human D3 dopamine receptor; max response, negative = inhibition, %; D3R cells, DiscoveRx beta-arrestin luminescence, antagonist mode; active compounds read low; AID 652054; 2.5% of 360,000 active; P35462; in the data active means max response below about -50%; inconclusive means no clear call, values can overlap the other calls
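Cells expressing the human receptor were seeded at 1500 cells/well, incubated overnight at 37 degrees C in 5% CO2, then exposed to library compounds with dopamine controls for 90 minutes at 37 degrees C before luminescent detection.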
DT40 TDP1 CPT – growth inhibition of DT40 Tdp1-/-;hTDP1 cells with camptothecin (screen for TDP1 inhibitors); 12% of 420,000 active; chicken DT40 Tdp1-/-;hTDP1 cells + 20 nM CPT, ATP luminescence, 48 h; AID 686979; Potency, µM (titrated, usually from 46.2 µM), actives largely listed as inhibitors; further: nearly all actives have a fitted effect of over 55% in size
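Chicken DT40 Tdp1-/- cells complemented with human TDP1, 400 cells/well, exposed to compounds plus 20 nM camptothecin for at least 48 h at 37 C; viability read as ATP content by CellTiter-Glo luminescence.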
IL1B secr inh – inflammasome signaling inhibition, IL-1 beta readout. activity change, % at 57.5 µM. THP-1 LPS/ATP IL-1B secretion, AlphaLISA, 16 h; active compounds read low. 4.7% of 360,000 active; in the data active means activity change below about -50%; inconclusive means mostly about -30% to -49%
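Secreted IL-1B measured by AlphaLISA bead assay after 16 h compound exposure of THP-1 cells; compounds (final up to 57.5 uM) added 1 h before LPS (250 ng/mL) and ATP (1.25 mM) stimulation; lower signal means less secretion.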
Of the large screens only hits and unclear results are named; the others gave an inactive call. A selection: hits, their analogues and other compounds. The true share with any hit is near 21%. Unless noted, the call rests on the fitted dose curve; in most records, active means well fitted inhibition curve with a large enough effect; inconclusive means small, poorly fitted or top-dose-only effect; inactive means flat fitted curve, though single readings scatter.

COc1ccc(N2CCN(C(=O)c3ccc(N4C(=O)NC5CC4(C)Oc4ccccc45)cc3)CC2)cc1 (centres undefined)	DT40 TDP1 no CPT inconclusive, DT40 TDP1 CPT 29µM, IL1B secr inh inconclusive
CC(C)(C)Cc1nnc(NC(=O)c2ccco2)s1	IL1B secr inh inconclusive
CCCc1nc2ccc(C)cn2c1Cc1ccc(OC)cc1C	DT40 TDP1 no CPT 23µM, DT40 TDP1 CPT 13µM
COc1ccccc1CN1CCC(n2nccc2NC(=O)CCCc2ccccc2)CC1	DT40 TDP1 no CPT inconclusive, D3 antag inconclusive, DT40 TDP1 CPT 15µM, IL1B secr inh inconclusive
CCOC(=O)c1cccc(NS(=O)(=O)c2cc(-c3cnc(C4CC4)o3)ccc2C)c1	DT40 TDP1 no CPT 2.1µM, DT40 TDP1 CPT 2.6µM (no result: D3 antag, IL1B secr inh)
O=C(Nc1cccc(Cl)c1)c1csc([C@H]2C[C@H](O)[C@@H](CO)O2)n1	DT40 TDP1 no CPT inconclusive, DT40 TDP1 CPT 18.4µM
C/C(=N\NC(=O)c1cc(-c2ccc(C)s2)nc2ccccc12)c1cccnc1	DT40 TDP1 no CPT inconclusive, DT40 TDP1 CPT 12µM, IL1B secr inh -53
Cc1cc(-c2nnc(CSc3nnc(NC(=O)c4ccc(C(C)(C)C)cc4)s3)o2)ccc1[N+](=O)[O-]	DT40 TDP1 no CPT 20.6µM, DT40 TDP1 CPT inconclusive
O=C(NCc1nnnn1-c1ccc(F)c(F)c1)c1ccc(S(=O)(=O)N2CCOCC2)cc1	ClpP mod 35µM
Nc1ccc2nc(-c3cccnc3)[nH]c2c1	none
CCS(=O)(=O)Nc1ccc(C2=NN(C(=O)c3ccco3)C(c3ccc(C)cc3)C2)cc1 (centres undefined)	DT40 TDP1 no CPT 20µM, DT40 TDP1 CPT inconclusive
CC(C)(C)c1ccc(C(=O)NCC(=O)OCc2cc(=O)n3nc(C4CC4)sc3n2)cc1	none (no result: D3 antag, IL1B secr inh)
CCCSc1ncc(Cl)c(C(=O)N(Cc2ccc(Cl)cc2)Cc2ccco2)n1	DT40 TDP1 no CPT inconclusive, DT40 TDP1 CPT inconclusive (no result: D3 antag, IL1B secr inh)
Cc1ccc(C2CC(c3ccc(NS(C)(=O)=O)cc3)=NN2C(=O)c2ccco2)cc1 (centres undefined)	DT40 TDP1 no CPT inconclusive
CCOC(=O)c1cc2c(ccn2C)n1CC(=O)N1CCN(c2ccc(F)cc2)CC1	none
O=C(CNc1ccccc1)NN=C1CCCC1	none (no result: ClpP mod)
CCN(CC(=O)Nc1cc(Cl)ccc1OC)CC(=O)NC1CCS(=O)(=O)C1 (centres undefined)	none
CC(C)(C)Nc1nc(SCC(=O)Nc2ccccc2Cl)nc(N2CCOCC2)n1	DT40 TDP1 CPT inconclusive
COc1ccccc1-n1cnnc1SCC(=O)NC1CCCC1	none
Cc1c(C(=O)N2CCN(c3ccc([N+](=O)[O-])cc3)CC2)oc2ccccc12	DT40 TDP1 no CPT 16µM, DT40 TDP1 CPT inconclusive
C[C@H](N)c1nnc(SCC(=O)c2ccc(Cl)cc2)o1	none
C[C@@H]1CN([C@@H](C)CO)C(=O)CCCn2nncc2CO[C@H]1CN(C)Cc1ccccc1C(F)(F)F	DT40 TDP1 no CPT inconclusive, DT40 TDP1 CPT 18µM
Cc1ccc(OC(=O)COc2ccccc2C)cc1	none (no result: ClpP mod)
CCN1CCCC1CNC(=O)c1cc2c(C)nc3ccccc3c2o1 (centres undefined)	ClpP mod 25µM, D3 antag inconclusive (no result: IL1B secr inh)
COCCn1c(-c2cccs2)nc2nc3ccccc3nc21	DT40 TDP1 no CPT inconclusive, DT40 TDP1 CPT inconclusive
Cc1ccc(CS(=O)Cc2ccc(C(=O)NCc3cccs3)o2)cc1 (centres undefined)	none
O=C(C(Cc1ccccc1)n1cccc1)N1CCN(c2ccccc2)CC1 (centres undefined)	DT40 TDP1 no CPT 26µM, DT40 TDP1 CPT 23µM
O=C(N/N=C\c1ccc(-c2ccccc2[N+](=O)[O-])o1)C1COc2ccccc2O1 (centres undefined)	ClpP mod inconclusive
Cc1nn(CC(=O)N2CCN(c3cccc(C(F)(F)F)c3)CC2)c(=O)c2cccn12	DT40 TDP1 no CPT 23µM, DT40 TDP1 CPT 15µM
CCN(CC(=O)Nc1ccccc1C(F)(F)F)C(=O)c1ccc(N2CCCC2=O)cc1	DT40 TDP1 no CPT inconclusive
O=C(Nc1cc(Sc2nc3ccccc3s2)cc([N+](=O)[O-])c1)c1ccccc1	DT40 TDP1 no CPT 16µM, DT40 TDP1 CPT inconclusive
O=C(N/N=C\c1ccc(Cl)s1)C1COc2ccccc2O1 (centres undefined)	DT40 TDP1 no CPT 9.2µM, DT40 TDP1 CPT inconclusive
CCN(C(=O)CSc1nc2ccccc2[nH]1)C1CCS(=O)(=O)C1 (centres undefined)	none
CCN(CC)c1ccc(N=Cc2ccc([N+](=O)[O-])o2)cc1	DT40 TDP1 no CPT 10.3µM, DT40 TDP1 CPT 5.8µM, IL1B secr inh -66.8
COc1ccc(CC(=O)NCc2ccc3c(c2)CCN3C(C)=O)cc1	none (no result: D3 antag, IL1B secr inh)
O=C(N/N=C/C=C/c1ccco1)c1ccccc1Cl	DT40 TDP1 no CPT 16.4µM, DT40 TDP1 CPT inconclusive (no result: ClpP mod)
O=c1c2cc3c(cc2n(Cc2cccc(F)c2)c(=O)n1Cc1nc(-c2ccccc2)no1)OCO3	none (no result: D3 antag, IL1B secr inh)
Cc1ccccc1CN1C(=O)c2ccccc2C1c1nnnn1-c1ccc2c(c1)OCCO2 (centres undefined)	DT40 TDP1 no CPT 4.1µM, DT40 TDP1 CPT 5.2µM
Nc1cc(C(F)(F)F)ccc1NCCc1ccccn1	IL1B secr inh inconclusive (no result: ClpP mod)
Cc1cc(=O)[nH]c(N2CCOCC2)n1	D3 antag inconclusive (no result: ClpP mod)
O=C(NC(Cc1ccccc1)c1nc2ccccc2[nH]1)c1cccc([N+](=O)[O-])c1 (centres undefined)	DT40 TDP1 no CPT inconclusive, DT40 TDP1 CPT 20.6µM (no result: ClpP mod)
O=C(COC(=O)c1cccnc1Cl)NCc1cccs1	none (no result: ClpP mod)
COc1ccc2c(c1)C1=C(CC2)C(c2ccc(C)cc2)NC(=S)N1 (centres undefined)	DT40 TDP1 no CPT inconclusive, DT40 TDP1 CPT inconclusive
O=C(CN1C(=O)C(=O)N(C2CCCC2)C1=O)Nc1ccc(N2CCOCC2)cc1	none
C[C@H]1CN([C@@H](C)CO)C(=O)CCCn2nncc2CO[C@H]1CN(C)S(=O)(=O)c1ccc2ccccc2c1	DT40 TDP1 no CPT 23µM, DT40 TDP1 CPT inconclusive

Source: PubChem BioAssay (National Center for Advancing Translational Sciences (NCATS))
